# According to PubChem BioAssay:
# Activity calls are given as the source filed them.
# What was measured:
# [1] = optical density shifts of acrAB sulA E. coli – strain DRC41, OD650, 48 h, E. coli filamentation inducer project, primary screen (AID 1152); conditions: higher = more signal, called active from +8 up or from −8 down;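 further: E. coli MC1000 strain DRC41 lacking acrAB efflux pump and sulA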
# [2] = probe aLefty1 binding on compound microarray – biochemical, small-molecule microarray, 635/667 nm fluorescence, primary screen (AID 1153); conditions: higher = more signal;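 further: score merges spot fluorescence with signal-to-noise ratio from the scanned slide images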
# [3] = plasmodial surface anion channel blockers, osmotic lysis – cell-based, P. falciparum Indochina, OD700, 1 h, primary screen (AID 1154); conditions: P. falciparum Indochina infected RBC osmotic lysis, higher = more signal, called active from +8 up or from −8 down
# [4] = plasmodial surface anion channel blockers, osmotic lysis – cell-based, P. falciparum Indochina, OD700, 2 h, primary screen (AID 1155);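 further: lysis reports solute entry through the parasite surface anion channel PSAC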; conditions: P. falciparum Indochina infected erythrocytes, higher = more signal, called active from +8 up or from −8 down
# [5] = changes in parasitized red cell lysis, either direction – P. falciparum Indochina, OD700, 3 h, PSAC antagonist project, primary screen (AID 1156); conditions: P. falciparum-infected erythrocytes, osmotic lysis, higher = more signal, called active from +8 up or from −8 down
# [6] = plasmodial surface anion channel blockers, osmotic lysis – cell-based, P. falciparum Indochina, OD700, 18 h, primary screen (AID 1157); conditions: P. falciparum Indochina infected erythrocytes, osmotic lysis OD700, 18 h; higher = more signal, called active from +8 up or from −8 down
# [7] = S6 kinase pathway phospho-S6 level changes – cell-based, A549, cytoblot, luminescence, serum-stimulated, primary screen (AID 1158); conditions: 5 h, higher = more signal;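 further: serum-stimulated A549 lung adenocarcinoma cells; signal is phosphorylated S6 detected by cytoblot immunostaining with HRP secondary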
# [8] = target: NADPH oxidase 2 (Homo sapiens) (UniProt P04839); experiment: compounds shifting NOX2 Amplex Red fluorescence – cell-based, HEK293-NOX2, PMA-stimulated, NOX inhibitor project, primary screen (AID 1159); conditions: 45 min, higher = more signal, called active from +8 up or from −8 down; further: test concentration not given here
# NADPH oxidase 2 (Homo sapiens), sequence (P04839 whole entry, looked up): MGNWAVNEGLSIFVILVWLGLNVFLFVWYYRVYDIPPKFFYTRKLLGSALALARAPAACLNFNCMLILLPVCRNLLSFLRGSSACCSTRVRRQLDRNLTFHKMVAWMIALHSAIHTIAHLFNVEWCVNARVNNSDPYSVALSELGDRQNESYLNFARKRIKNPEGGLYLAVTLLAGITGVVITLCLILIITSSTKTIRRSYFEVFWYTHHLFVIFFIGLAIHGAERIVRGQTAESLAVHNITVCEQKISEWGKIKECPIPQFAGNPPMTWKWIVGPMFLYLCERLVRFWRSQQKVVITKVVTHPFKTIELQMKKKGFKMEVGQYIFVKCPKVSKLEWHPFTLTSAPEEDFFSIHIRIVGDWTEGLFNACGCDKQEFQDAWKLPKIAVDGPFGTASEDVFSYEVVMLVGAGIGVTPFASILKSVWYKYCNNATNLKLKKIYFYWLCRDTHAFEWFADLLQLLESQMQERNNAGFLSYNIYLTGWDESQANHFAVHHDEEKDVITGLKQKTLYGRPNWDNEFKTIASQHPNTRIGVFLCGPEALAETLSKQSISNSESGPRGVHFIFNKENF
# [9] = target: NADPH oxidase 4 (Homo sapiens) (UniProt Q9NPH5); experiment: compounds shifting NOX4 Amplex Red fluorescence – cell-based, HEK293-NOX4, tetracycline-induced, NOX inhibitor project, primary screen (AID 1160); conditions: HEK293-NOX4, Amplex Red H2O2 fluorescence, 45 min; higher = more signal, called active from +8 up or from −8 down
# NADPH oxidase 4 (Homo sapiens), sequence (Q9NPH5 whole entry, looked up): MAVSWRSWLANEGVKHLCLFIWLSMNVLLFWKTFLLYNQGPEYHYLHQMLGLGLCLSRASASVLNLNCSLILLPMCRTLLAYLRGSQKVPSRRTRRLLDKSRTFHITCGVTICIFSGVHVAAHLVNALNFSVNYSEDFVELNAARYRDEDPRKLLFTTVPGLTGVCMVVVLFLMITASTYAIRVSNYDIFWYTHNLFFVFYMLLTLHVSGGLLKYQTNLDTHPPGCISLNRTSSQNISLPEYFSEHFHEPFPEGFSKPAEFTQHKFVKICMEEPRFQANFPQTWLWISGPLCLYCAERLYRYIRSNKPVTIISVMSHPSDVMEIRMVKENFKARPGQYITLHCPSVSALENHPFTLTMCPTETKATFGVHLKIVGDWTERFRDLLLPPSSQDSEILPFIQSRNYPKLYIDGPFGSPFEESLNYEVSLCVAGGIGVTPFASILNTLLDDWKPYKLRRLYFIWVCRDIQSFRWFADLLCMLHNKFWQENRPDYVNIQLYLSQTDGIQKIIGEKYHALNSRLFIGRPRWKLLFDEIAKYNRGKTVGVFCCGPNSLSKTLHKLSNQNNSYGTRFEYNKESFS
# [10] = target: NADPH oxidase 5 (Homo sapiens) (UniProt Q96PH1); experiment: compounds shifting NOX5 Amplex Red fluorescence – cell-based, HEK293-NOX5, NOX inhibitor project, primary screen (AID 1161); conditions: HEK293-NOX5, ionomycin, 45 min, higher = more signal
# NADPH oxidase 5 (Homo sapiens), sequence (Q96PH1 whole entry, looked up): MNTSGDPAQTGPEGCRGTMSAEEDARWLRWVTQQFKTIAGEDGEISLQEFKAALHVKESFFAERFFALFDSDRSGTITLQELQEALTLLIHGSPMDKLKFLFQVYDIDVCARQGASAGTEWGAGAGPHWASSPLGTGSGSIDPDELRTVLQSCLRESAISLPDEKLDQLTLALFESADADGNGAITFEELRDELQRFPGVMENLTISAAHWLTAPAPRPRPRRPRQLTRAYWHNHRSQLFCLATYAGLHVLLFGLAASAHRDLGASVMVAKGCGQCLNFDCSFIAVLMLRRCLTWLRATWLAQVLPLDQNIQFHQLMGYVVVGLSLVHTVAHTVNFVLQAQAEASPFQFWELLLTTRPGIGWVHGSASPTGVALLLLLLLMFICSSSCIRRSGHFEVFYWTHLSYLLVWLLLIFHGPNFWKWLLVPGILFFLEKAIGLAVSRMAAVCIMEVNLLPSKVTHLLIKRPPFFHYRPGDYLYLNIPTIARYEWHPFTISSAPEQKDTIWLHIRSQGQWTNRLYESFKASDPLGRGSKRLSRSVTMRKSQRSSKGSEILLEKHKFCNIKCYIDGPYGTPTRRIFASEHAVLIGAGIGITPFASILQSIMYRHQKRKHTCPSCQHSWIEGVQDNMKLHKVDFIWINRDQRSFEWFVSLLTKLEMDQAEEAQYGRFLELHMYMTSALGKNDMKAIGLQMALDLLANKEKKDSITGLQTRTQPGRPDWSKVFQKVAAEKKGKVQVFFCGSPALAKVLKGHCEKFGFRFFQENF
SMILES,z-score [1],composite z-score [2],z-score [3],z-score [4],z-score [5],z-score [6],z-score [7],z-score [8],z-score [9],z-score [10]
CN1C(=O)C2C=CC(C(O)c3ccc(I)cc3)N(N(c3ccccc3)c3ccccc3)C2C1=O (stereo not given),-1.27 (inactive),0.193,3.99 (inactive),1.62 (inactive),0.537 (inactive),1.54 (inactive),-1.19,0.461 (inactive),1.23 (inactive),-0.585
COc1ccc(-c2cc3c(c(CCc4ccccc4)n2)[Si](C(C)C)(C(C)C)O[C@H]3c2ccccc2)cn1,0.0534 (inactive),-0.193,4.29 (inactive),1.36 (inactive),-0.449 (inactive),0.775 (inactive),-0.643,0.947 (inactive),0.741 (inactive),0.0862
COc1cc(Cc2cc3c(c(-c4ccccc4)n2)[Si](C(C)C)(C(C)C)OC3)cc(OC)c1OC,0.752 (inactive),0.0299,1.62 (inactive),0.702 (inactive),0.84 (inactive),0.332 (inactive),0.159,1.04 (inactive),0.424 (inactive),0.0407
C[C@]1(C(=O)O)c2ccccc2C(=O)N(Cc2cc(C(F)(F)F)cc(C(F)(F)F)c2)[C@H]1c1ccc(CO)cc1,-0.485 (inactive),-0.0479,1.8 (inactive),0.168 (inactive),-0.173 (inactive),0.157 (inactive),-0.0892,0.803 (inactive),0.0284 (inactive),-0.714
C=CC[C@]1(C(=O)NCCN2CCOCC2)N=C(c2ccc(OCCCO)cc2)O[C@H]1c1ccccc1,-0.151 (inactive),0.296,4.72 (inactive),0.644 (inactive),0.168 (inactive),0.275 (inactive),-0.45,0.0905 (inactive),-0.0559 (inactive),0.115
CN1C(=O)C2C=CC(C(O)COCc3ccccc3)N(Nc3ccc([N+](=O)[O-])cc3[N+](=O)[O-])C2C1=O (stereo not given),-0.416 (inactive),0.332,3.59 (inactive),1.4 (inactive),-0.0794 (inactive),1.05 (inactive),-0.859,0.223 (inactive),-2.17 (inactive),-0.914
C=CCNC(=O)[C@H]1[C@@H]2C(=O)O[C@@H](c3ccccc3)[C@@H](c3ccccc3)N2[C@@H](c2ccc(OCCO)cc2)[C@]12C(=O)N(C(=O)OCCOC)c1ccc(C#CCNC(N)=O)cc12,0.33 (inactive),0.298,2.53 (inactive),0.666 (inactive),1.09 (inactive),0.83 (inactive),0.387,1.76 (inactive),1.44 (inactive),0.12
COC(=O)C(CC#Cc1ccc2c(c1)[C@]1(C(=O)N2)[C@H](C(=O)NC[C@H](O)c2ccccc2)[C@H]2C(=O)O[C@H](c3ccccc3)[C@H](c3ccccc3)N2[C@@H]1c1ccc(O)cc1)C(=O)OC,-1.21 (inactive),-0.445,1.44 (inactive),0.21 (inactive),-0.506 (inactive),-0.0801 (inactive),-0.0784,1.4 (inactive),0.691 (inactive),1.33
CCOC(=O)C[C@H]1[C@H](OC(=O)c2ccccc2-c2ccccc2)[C@@H](NC(=O)CC(C)C)c2cc(OCCCO)ccc2N1C(=O)c1ccccc1,0.822 (inactive),0.0816,0.0883 (inactive),-1.7 (inactive),-1.27 (inactive),-2.84 (inactive),1.47,0.924 (inactive),0.899 (inactive),-1.19
CCOC(=O)C[C@H]1[C@H](OC(=O)c2ccc(-c3ccccc3)cc2)[C@@H](NC(=O)c2ccc(-c3ccccc3)cc2)c2cc(OCCCO)ccc2N1C(=O)c1ccccc1,-0.825 (inactive),0.0437,0.744 (inactive),0.745 (inactive),-0.392 (inactive),0.678 (inactive),-0.0382,0.546 (inactive),-1.29 (inactive),-0.655
O=C1c2ccccc2[C@@]2(Cc3ccccc3N(CC(F)(F)F)C2=O)[C@H](c2ccc(CO)cc2)N1Cc1ccccc1,-0.98 (inactive),-0.0626,-0.0567 (inactive),-0.992 (inactive),0.11 (inactive),-1.93 (inactive),2.33,-2.06 (inactive),-2.39 (inactive),-2.36
O=C1O[C@H](c2ccccc2)[C@H](c2ccccc2)N2[C@H]1[C@@H](C(=O)O)[C@]1(C(=O)Nc3ccc(C#CC4(O)CCCCCC4)cc31)[C@H]2c1ccccc1OCCO,0.782 (inactive),0.708,-2.1 (inactive),-0.922 (inactive),-14.7 (active),-0.743 (inactive),0.364,2.49 (inactive),-1.56 (inactive),-1.32
O=C1N(Cc2ccccc2)c2ccccc2C[C@@]12N=C(c1ccc(OCCCO)cc1)O[C@H]2c1ccccc1,-1.12 (inactive),0.383,10.8 (active),2.67 (inactive),3.39 (inactive),1.03 (inactive),0.075,1.92 (inactive),0.112 (inactive),-1.67
